For 9 compounds, Potency results are on record in PubChem BioAssay (NCATS).

Experiment [1] is described as follows: P-glycoprotein substrates identified in KB-8-5-11 adenocarcinoma cell line, qHTS therapeutic library screen (AID 1346987). Also: nearly all actives have a fitted effect of over 65% in size. The method, boiled down: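 In this qHTS, P-gp-rich KB-8-5-11 cells received library compounds across a concentration range. Viability was quantified by luminescence after 72 h at 37 degree C.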
A general note: In qHTS, concentration-response curves come from the screen itself.

Experiment [2] in a line: NS1 protein of Zika virus - qHTS assay to identify small molecule inhibitors in human HEK 293 cells (AID 1347053). Also: series mostly up to about 46 µM; nearly all actives have a fitted effect of over 55% in size. An outline of the steps: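 TR-FRET signal from two anti-ZIKV NS1 antibodies quantified NS1 in HEK 293 cells 24 h after MR766 infection at MOI = 0.5; compounds were added 1 h before virus. Uninfected cells and infected cells defined the NS1 normalization range.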

Experiment [3] can be described thus: qHTS of pediatric cancer cell lines to identify multiple opportunities for drug repurposing: Primary screen for TC32 cells (AID 1347089). Also: nearly all actives have a fitted effect of over 60% in size. The method, boiled down:
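TC32 cells, 500-1,000/well in growth medium, compound-treated 48 h at 37 °C; viability from CellTiter-Glo luminescence. Primary screen: MIPE 11-point (0.78 nM–46 µM final), NPC 8-point (0.59 nM–46 µM final); confirmatory at 11-point dilutions.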

The nature of experiment [4]: qHTS of pediatric cancer cell lines to identify multiple opportunities for drug repurposing: Primary screen for DAOY cells (AID 1347090). Also: series mostly up to about 46 µM; nearly all actives have a fitted effect of over 55% in size. An outline of the steps:
(§1)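 Cell viability, CellTiter-Glo luminescence; 500-1,000 cells/well, 8- or 11-point titration, 48 h compound exposure at 37 degrees C, 5% CO2. Controls: DMSO neutral, bortezomib 2.3 µM final as positive.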

A short description of experiment [5]: qHTS of pediatric cancer cell lines to identify multiple opportunities for drug repurposing: Primary screen for SJ-GBM2 cells (AID 1347091). The method, boiled down:
as §1

Experiment [6] can be described thus: qHTS of pediatric cancer cell lines to identify multiple opportunities for drug repurposing: Primary screen for SK-N-MC cells (AID 1347093). Also: potency is read from the fitted curve at half-maximal effect. The method, boiled down:
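Metabolically active cells were quantified by ATP-dependent luminescence (CellTiter-Glo, 15 min at room temperature) following 48 h treatment. Cells had been plated at 500-1,000 per well and settled for 5 h beforehand.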

The nature of experiment [7]: qHTS of pediatric cancer cell lines to identify multiple opportunities for drug repurposing: Primary screen for BT-37 cells (AID 1347094). Also: potency is read from the fitted curve at half-maximal effect. The method, boiled down:
(§2)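 Following a 5-hour attachment period, cells at 500-1,000/well received compounds and were cultured for 48 hours. CellTiter-Glo was added and luminescence read to estimate viable, metabolically active cells.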

A short description of experiment [8]: qHTS of pediatric cancer cell lines to identify multiple opportunities for drug repurposing: Primary screen for NB-EBc1 cells (AID 1347095). Also: potency is read from the fitted curve at half-maximal effect. The method, boiled down:
as §2

Experiment [9] is described as follows: qHTS of pediatric cancer cell lines to identify multiple opportunities for drug repurposing: Primary screen for U-2 OS cells (AID 1347096). Also: nearly all actives have a fitted effect of over 50% in size. An outline of the steps: (§3)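 Cells (500-1,000/well) rested 5 h, then received compounds for 48 h; metabolically active cells were measured by CellTiter-Glo luminescence. Final concentrations spanned up to 46 µM (MIPE, 11-point) or 0.59 nM-46 µM (NPC, 8-point) in primary screens, 11-point in follow-ups.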

Experiment [10] is described as follows: qHTS of pediatric cancer cell lines to identify multiple opportunities for drug repurposing: Primary screen for Saos-2 cells (AID 1347097). Also: nearly all actives have a fitted effect of over 40% in size. An outline of the steps: as §2
Experiment [11] is described as follows: qHTS of pediatric cancer cell lines to identify multiple opportunities for drug repurposing: Primary screen for SK-N-SH cells (AID 1347098). Also: nearly all actives have a fitted effect of over 65% in size. An outline of the steps:
as §3

Experiment [12] is described as follows: qHTS of pediatric cancer cell lines to identify multiple opportunities for drug repurposing: Primary screen for NB1643 cells (AID 1347099). Also: nearly all actives have a fitted effect of over 50% in size. Also: potency is read from the fitted curve at half-maximal effect. An outline of the steps: as §2
The nature of experiment [13]: qHTS of pediatric cancer cell lines to identify multiple opportunities for drug repurposing: Primary screen for A673 cells (AID 1347092). Also: nearly all actives have a fitted effect of over 45% in size. Also: potency is read from the fitted curve at half-maximal effect. An outline of the steps:
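A673 cells (500-1,000 cells/well) were treated 48 hours at 37 degrees C with compounds at 11-point (0.78 nM to 46 µM) or 8-point (0.59 nM to 46 µM) dilutions. Viability read by CellTiter-Glo luminescence; concentration-response curves fitted.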

Results filed as inconclusive are left out. The source made the active and inactive calls. Calls follow the shape of the dose curve; as a rule, active = well fitted curve in the direction sought with a large enough effect; inconclusive = small, poorly fitted or top-dose-only effect, or another doubt; inactive = no such curve, though single readings can be large; an effect the other way counts as inactive or inconclusive.

Consider `O=C(NC1CCOCC1)c1ccc(-c2cc(-c3cn[nH]c3-c3ccccn3)ccn2)cc1`, for which the Potency result in experiment [1], in experiment [2], in [3], in experiment [4], in [5] and in [6] was “inactive” throughout. The Potency entry in [7], in experiment [8], in experiment [9], in [10], in experiment [11] and in experiment [12] was “inactive” throughout.
On to `CC(C)C[C@H](CC(=O)O)C(=O)N[C@@H](Cc1c[nH]c2ccccc12)C(=O)N[C@@H](C)c1ccccc1`, for which the Potency entry in experiment [1], in experiment [2], in experiment [3], in [4] and in experiment [9] was “inactive” each time. For the same compound, the Potency is 1.87 µM (active) in experiment [13], 1.66 µM (active) in experiment [6], 3.06 µM (active) in [7] and 1.05 µM (active) in [8].
For the compound `O=C(CCN1CCN(C(=O)OCc2cc(Cl)cc(Cl)c2)CC1)c1ccc2[nH]c(=O)oc2c1`, the Potency entry in experiment [1], in experiment [2], in [3], in [4], in [5] and in [6] was “inactive” in each case. Besides, the Potency result in experiment [7], in experiment [8] and in experiment [9] was “inactive” throughout.
`O=c1cc(-c2ccccc2)oc2cc(O)cc(O)c12`: the Potency entry in [1], in experiment [2], in experiment [3], in experiment [4], in experiment [13] and in [6] was “inactive” in each case. Further, the Potency entry in experiment [8], in experiment [9] and in experiment [10] was “inactive” throughout.
Regarding `O=C(O)c1cc(-c2ccccc2)nc2ccccc12`, the Potency result in experiment [1], in experiment [2], in experiment [3], in experiment [4], in experiment [5] and in [13] was “inactive” throughout. In addition, the Potency entry in [7], in experiment [8], in experiment [9], in experiment [10], in [11] and in experiment [12] was “inactive” each time. For the same compound, in experiment [6], the Potency is 49.1 µM (active).
For the compound `C[C@@H](O)[C@H]1C(=O)N2C(C(=O)O)=C(S[C@@H]3CN[C@H](C(=O)N(C)C)C3)[C@H](C)[C@H]12`, the Potency result in experiment [1], in experiment [2], in experiment [3], in experiment [4], in experiment [5] and in experiment [13] was “inactive” in each case. For the same compound, the Potency entry in [6], in experiment [7], in experiment [8], in [9], in [10] and in [11] was “inactive” throughout. In addition, the Potency result in [12] is “inactive”.
Turning to `CCc1ccc(C=C2SC(=S)NC2=O)cc1`, the Potency entry in experiment [1], in experiment [2], in experiment [3], in experiment [4], in experiment [6] and in experiment [7] was “inactive” each time. Further, the Potency result in experiment [9] and in experiment [11] was “inactive” throughout. In addition, the Potency in [12] was 23.5 µM (active).
Regarding `CC(=Cc1ccccc1)C=C1SC(=S)N(CC(=O)O)C1=O`, the Potency result in experiment [1], in experiment [2], in [3], in [4], in experiment [5] and in [7] was “inactive” each time. Besides, the Potency result in experiment [8], in experiment [9], in experiment [10] and in experiment [12] was “inactive” in each case. Moreover, in experiment [6], the Potency was 13.2 µM (active).
In the case of `CN(C)c1cc(NC(=O)CNC(C)(C)C)c(O)c2c1C[C@@H]1C[C@H]3[C@H](N(C)C)C(=O)C(C(N)=O)=C(O)[C@@]3(O)C(=O)C1=C2O`, the Potency result in [1], in experiment [2], in experiment [3], in experiment [4], in experiment [6] and in experiment [7] was “inactive” each time. Moreover, the Potency entry in [8], in [9], in experiment [10], in experiment [11] and in experiment [12] was “inactive” each time.
